From PubChem BioAssay (NCATS)
Records with an inconclusive call do not appear. Unmarked numbers belong to inactive results. The source made the active and inactive calls. The call rests on the fitted dose curve; in most records, active means well fitted inhibition curve with a large enough effect; inconclusive means small, poorly fitted or top-dose-only effect; inactive means no such curve, though single readings can be large or run the other way.
On the % scale 0 is the no-effect control and ±100 the full control effect; potency means the concentration at half of the fitted maximal effect.

What follows are compounds tested against Cytochrome P450 2C9 (Homo sapiens) (UniProt P11712) (assay: qHTS for inhibitors of CYP2C9 against the NCATS DSHEA and TCM libraries (AID 1919973;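 on activity change, negative = inhibition: luminogenic pro-luciferin CYP2C9 substrate turned into luciferin with NADPH regeneration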)). Conditions: recombinant CYP2C9 enzyme activity, luminescence; series mostly up to 34.1 µM; activity change, negative = inhibition: at the top concentration.
Cytochrome P450 2C9 (Homo sapiens), sequence (P11712 whole entry, looked up): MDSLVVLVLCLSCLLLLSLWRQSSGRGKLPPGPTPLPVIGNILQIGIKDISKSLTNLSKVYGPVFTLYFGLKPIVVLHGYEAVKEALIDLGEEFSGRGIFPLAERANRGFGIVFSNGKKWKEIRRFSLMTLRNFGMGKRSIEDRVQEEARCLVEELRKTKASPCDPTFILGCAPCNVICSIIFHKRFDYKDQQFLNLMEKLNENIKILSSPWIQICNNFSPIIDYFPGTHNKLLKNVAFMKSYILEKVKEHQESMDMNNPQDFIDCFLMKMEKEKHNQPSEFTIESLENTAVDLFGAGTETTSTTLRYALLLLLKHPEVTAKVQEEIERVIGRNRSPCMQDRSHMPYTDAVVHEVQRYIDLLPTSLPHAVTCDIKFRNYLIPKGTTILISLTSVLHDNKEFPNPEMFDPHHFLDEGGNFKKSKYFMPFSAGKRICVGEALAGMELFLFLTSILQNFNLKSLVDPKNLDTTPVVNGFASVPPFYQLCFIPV
In short: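 Light output from converted D-luciferin reports remaining CYP activity. Compounds preincubate with enzyme and substrate for 15 min; NADPH regeneration (1x final) runs the reaction for 30-45 min.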
`CC(C)=CCC/C(C)=C/CC/C(C)=C/CC/C(C)=C/CC1=C(C)C(=O)c2ccccc2C1=O` was tested, and the Potency was 14.1 µM (active).
For `O=C(O)/C=C/c1ccccc1`, the “activity change, negative = inhibition” value was 8.1% [at 58.3 µM].
For `CC/C=C\C/C=C\C/C=C\C/C=C\C/C=C\C/C=C\CCC(=O)O`, the “activity change, negative = inhibition” value was -13.6%.
For `COC1=C(OC)C(=O)C(C/C=C(\C)CC/C=C(\C)CC/C=C(\C)CC/C=C(\C)CC/C=C(\C)CC/C=C(\C)CC/C=C(\C)CC/C=C(\C)CC/C=C(\C)CCC=C(C)C)=C(C)C1=O`, the “activity change, negative = inhibition” value was -5.79%.
With `CCCCCCCCCCCC(=O)OCC(O)CO` (stereo not given) the “activity change, negative = inhibition” value was -28.2%.
`CCCCC/C=C\C/C=C\C/C=C\CCCCC(=O)O` showed an activity change, negative = inhibition of -2.07% [at 4.27 µM].
`C=C1CC[C@H](O)C/C1=C\C=C1/CCC[C@]2(C)[C@@H]([C@H](C)CCCC(C)C)CC[C@@H]12` was tested, and the Potency was 25.1 µM (active).
For `CC1=CCC2CC1C2(C)C` (stereo not given), the “activity change, negative = inhibition” value was -16.2%.
With `CC/C=C\C/C=C\C/C=C\CCCCCCCC(=O)O` the Potency was 7.94 µM (active).
For `CC/C=C\C/C=C\C/C=C\C/C=C\C/C=C\CCCC(=O)O`, the “activity change, negative = inhibition” value was -20.2%.
